Source: PubChem BioAssay (National Center for Advancing Translational Sciences (NCATS))
Pf Dd2 inh: blocks in vitro growth of P. falciparum Dd2; P. falciparum Dd2 growth, SYBR Green, 72 h; Potency, µM (doses to about 28.9 µM), for the others: top-dose activity, negative = inhibition, actives largely listed as inhibitors; actives 4.3% (n = 120,000); AID 1347417; active = well fitted inhibition curve with a large enough effect;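 note: plate controls were DMSO vehicle for no effect and reference drug for full effect; nearly all actives have a fitted effect of over 65% in size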
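Infected erythrocytes (Dd2, 0.3% parasitemia, 2.5% hematocrit final) are added to compound in RPMI-1640/Albumax II medium, grown 72 h at 37C in low oxygen, then lysed with saponin/Triton-X containing SYBR Green and read by fluorescence.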
* = called active by the depositor; i = inactive; ! = not confirmed by another sample; [ ] = remark or other dose. This excerpt belongs to a sample that is enriched for hits. Potency is the fitted concentration of half-maximal effect.

SMILES	Pf Dd2 inh
COc1ccc(CN2CCC3(C2)C(=O)N(C)c2ccccc23)cc1 (configuration not stated)	-4.2%[44.1 µM]
COC(=O)C1=CN(CC(=O)Nc2ccccc2F)S(=O)(=O)N=C1C	i
O=C(c1cccs1)N1CCN(c2nnc3ccccn23)CC1	-12.4%
Cc1cc(-c2cc(-c3cccs3)nc3c(C)noc23)ccn1	0.6%[44.1 µM]
COc1cccc(-c2ccc(-c3nc(C4CCOC4)no3)o2)c1 (configuration not stated)	-6.1%
CCOC(=O)c1cnc2c(C)cccc2c1Nc1ccc(OC(C)C)cc1	-29.8%
O=S(=O)(NC[C@H]1C[C@@H]2CCN1C[C@@H]2CN1CCOCC1)c1ccc(Cl)cc1	-15.7%[44.1 µM]
Clc1ccc(CN2CCN(c3ncnc4sc5c(c34)CCCC5)CC2)cc1Cl	43.5%
Cc1ccc2[nH]c(=O)c(CCC(=O)NC3CCN(Cc4ccccc4)CC3)cc2c1	7.08µM*
c1csc(-c2nc3ccncc3[nH]2)c1	17.8µM*!
Cc1cc(C)n(CC(=O)N[C@@H]2CN(Cc3ccccc3)C[C@H]2CN(C)C)n1	12.2%
Cc1nnc2n1CCC(N(C)C(=O)Cc1ccsc1)CC2 (configuration not stated)	i
CC1CCCCN1C(=O)CSc1nnc(-c2ccccc2Cl)o1 (configuration not stated)	-18.4%
CN1CCOC[C@H]1c1ncc(-c2ccc(F)cc2F)[nH]1	i
CCc1noc(-c2cccn3c(CNC(=O)c4ccccc4C)nnc23)n1	-27.6%
COc1ccc(CN2CC3(CCN(S(=O)(=O)c4ccc(F)cc4)CC3)C2=O)cc1	i
CN(C)c1cccc(C(=O)N2CCCN(c3cc(-c4ccc(F)cc4)[nH]n3)CC2)c1	-7.5%
COc1cccc(-n2c(SCC(=O)Nc3cccc(C)c3)nc3c([nH]c4ccccc43)c2=O)c1	10µM*
Cc1sc2cc(C(=O)NC(C)C)[nH]c2c1CN1CCCCC1	i
COc1ccccc1CN1CC[C@H](c2nc3ccc(C(F)(F)F)cc3[nH]2)C1	8.91µM*
O=C(O)C1CCc2nnc(C3CCN([S+](=O)([O-])c4cc(C(F)(F)F)cc(C(F)(F)F)c4)CC3)n21 (configuration not stated)	19.1%
Cc1ccc2nc(-c3ccncc3)c(Nc3ccccc3C)n2c1	-22.4%
COc1ccc(CNc2nc(SCc3ccccc3Cl)nc3ccccc23)cc1	i
CN1C(=O)c2cccn2CC1CNC(=O)c1[nH]nc2c1COc1ccccc1-2 (configuration not stated)	8.91µM*
CCCOc1ccc(CN2C(=O)C3(CCOCC3)CC2c2nnnn2CCOC)cc1 (configuration not stated)	9.5%
SMILES	Pf Dd2 inh
COc1ccc(-c2cnc3n[nH]c(-c4ccc(OC)c(F)c4)c3n2)cn1	i
COC(=O)CNC(=O)C1CCc2nnc(CNC(=O)c3cccnc3)n21 (configuration not stated)	22.5%
COc1cccc(C(=O)N2C[C@@H](CO)[C@H](c3nc(C)no3)C2)c1OC	-3.3%
Cc1ncsc1CN1CCCCCCNC(=O)[C@@H]2C[C@@H](C(=O)N3CCc4ccccc4C3)C[C@@H]21	4.47µM*
COc1ccc(-c2n[nH]c3c2CC(=O)N(CCOc2ccccc2)C3)cc1F	-16.0%[44.1 µM]
CNC(=O)[C@@H](c1ccccc1)N1CCC[C@H]1C(=O)N(C)Cc1ccccc1	-16.2%[44.1 µM]
Cc1ccc(C2C=C(c3ccc(Cl)cc3)Nc3nc(NS(=O)(=O)c4ccccc4)nn32)cc1 (configuration not stated)	19.6%
COc1cccc(CN2Cc3nc(-c4cc5ccccc5o4)ccc3OCC2=O)c1	-10.5%[44.1 µM]
CCS(=O)(=O)N1CC[C@H]2C(=O)NCCCCCCN(Cc3ccncc3)[C@@H]2C1	16.2%
COc1ccc(CN2C(=O)COC[C@H]2C(=O)N2CCN(c3ccc(C)cc3)CC2)cc1	-9.2%
CC1(C(=O)N2CCC2)CN(Cc2ccccc2)Cc2ccc(N3CCOCC3)nc21 (configuration not stated)	-10.8%[44.1 µM]
O=C1COCC2(CN(c3ccccc3)C2)CN1c1ccc(OC(F)(F)F)cc1	i
COc1ccc(C(=O)c2cn(CC(=O)Nc3cc(OC)cc(OC)c3)c3ccc(OC)cc3c2=O)cc1	-1.6%
Cn1cccc1CN1CCC2(C1)C(=NC1CCCC1)NC(=O)N2c1cc(F)cc(F)c1 (configuration not stated)	8.91µM*
COc1cc(OC)c(NC(=O)C2CCN(S(=O)(=O)c3c(C)noc3/C=C/c3c(C)cc(C)cc3C)CC2)cc1Cl	i
Cc1ccc2nc(NC(=O)C3CC(=O)N(c4n[nH]c5cccc(F)c45)C3)sc2c1 (configuration not stated)	-18.1%
CCC1=C(C(=O)OC)C(c2ccc(C)cc2C)N2C(CC(=O)Nc3ccc(OC)cc3)=CSC2=N1 (configuration not stated)	-24.4%
CCOCC(=O)NC1CCN(c2cnn(CC)c(=O)c2)CC1	11.2%
Cc1cccc(CN2C(=O)c3ccccc3Sc3ccc(C(=O)N4CCCC4)cc32)c1	14.1µM*
Cc1noc(/C=C/c2cccs2)c1S(=O)(=O)N1CCC(C(=O)NCc2ccc(Cl)cc2)CC1	i
